# Reference: article PMC8384837, “Expanding the binding specificity for RNA recognition by a PUF domain”
# Legend:
# Assay in all cases: yeast three-hybrid, YBZ-1, SC-Leu-His + 0.5 mM 3-AT, 4 days
# Conditions in all cases: tags: N-Gal4 AD-HA kept; label: inside an RPR1-promoter hybrid RNA with tandem MS2 sites; ssRNA
# PUM1 PUF domain R3-EFG = PUM1 PUF domain R3-EFG (Homo sapiens, UniProt Q14671 828-1176, C935E;R936F;Q939G)
# Method in brief: (§1)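 A centromeric plasmid in strain YBZ-1 co-expressed Pumilio-1 PUF domain libraries, randomized at the three base-contacting residues of each repeat, with matching RNA elements; the strain carries a LexA–MS2 coat fusion and a HIS3 reporter. After four days on SC-Leu (input) or SC-Leu-His + 0.5 mM 3-AT (selection), the repeat regions were PCR-amplified and Illumina-sequenced. The interaction score is the log change in variant frequency from input to selection, using log2 and a pseudocount of 1 where absent.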
# PUM1 PUF domain R8-TYC = PUM1 PUF domain R8-TYC (Homo sapiens, UniProt Q14671 828-1176, N1122T;Q1126C)
# Method in brief: as §1
# PUM1 PUF domain R8-KFG = PUM1 PUF domain R8-KFG (Homo sapiens, UniProt Q14671 828-1176, N1122K;Y1123F;Q1126G)
# Method in brief: as §1
# PUM1 PUF domain R2-EWA = PUM1 PUF domain R2-EWA (Homo sapiens, UniProt Q14671 828-1176, N899E;Y900W;Q903A)
# Method in brief: as §1
# PUM1 PUF domain R1-RCM = PUM1 PUF domain R1-RCM (Homo sapiens, UniProt Q14671 828-1176, S863R;R864C;Q867M)
# Method in brief: as §1
# PUM1 PUF domain R2-KCA = PUM1 PUF domain R2-KCA (Homo sapiens, UniProt Q14671 828-1176, N899K;Y900C;Q903A)
# Method in brief: as §1
# PUM1 PUF domain R5-DHK = PUM1 PUF domain R5-DHK (Homo sapiens, UniProt Q14671 828-1176, C1007D;R1008H;Q1011K)
# Method in brief: as §1
# PUM1 PUF domain R5-VYY = PUM1 PUF domain R5-VYY (Homo sapiens, UniProt Q14671 828-1176, C1007V;R1008Y;Q1011Y)
# Method in brief: as §1
# PUM1 PUF domain R3-SWL = PUM1 PUF domain R3-SWL (Homo sapiens, UniProt Q14671 828-1176, C935S;R936W;Q939L)
# Method in brief: as §1
# PUM1 PUF domain R6-CWA = biological target: T1, PUM1 PUF domain R6-CWA (Homo sapiens, UniProt Q14671 828-1176, N1043C;Y1044W;Q1047A)
# T1 sequence: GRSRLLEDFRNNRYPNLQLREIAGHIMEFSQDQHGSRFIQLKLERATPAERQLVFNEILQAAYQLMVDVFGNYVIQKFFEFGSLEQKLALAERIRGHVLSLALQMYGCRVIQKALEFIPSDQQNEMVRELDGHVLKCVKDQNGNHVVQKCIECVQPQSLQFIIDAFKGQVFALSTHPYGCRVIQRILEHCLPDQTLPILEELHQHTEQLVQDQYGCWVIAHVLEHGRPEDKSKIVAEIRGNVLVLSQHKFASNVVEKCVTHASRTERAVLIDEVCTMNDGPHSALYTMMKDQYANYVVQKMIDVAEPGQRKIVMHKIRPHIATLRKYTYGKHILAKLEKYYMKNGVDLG
# Method in brief: as §1
# Sequence of PUM1 PUF domain R2-KCA (Q14671 828-1176 N899K/Y900C/Q903A): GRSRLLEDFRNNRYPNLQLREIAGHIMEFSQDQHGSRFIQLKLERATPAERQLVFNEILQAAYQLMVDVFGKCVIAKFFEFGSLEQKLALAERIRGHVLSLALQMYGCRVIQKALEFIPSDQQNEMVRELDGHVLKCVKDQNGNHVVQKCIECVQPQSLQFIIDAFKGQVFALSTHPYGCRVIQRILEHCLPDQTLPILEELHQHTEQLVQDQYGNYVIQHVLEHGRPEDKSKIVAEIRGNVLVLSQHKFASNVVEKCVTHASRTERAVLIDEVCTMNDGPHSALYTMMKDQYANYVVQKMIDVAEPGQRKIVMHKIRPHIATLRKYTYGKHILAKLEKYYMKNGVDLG
# Sequence of PUM1 PUF domain R8-TYC (Q14671 828-1176 N1122T/Q1126C): as the sequence (Q14671 828-1176 N899K/Y900C/Q903A) above, with K72N, C73Y, A76Q, N295T, Q299C counted along it
sequence,measurement,setting,value
GGCUAGAACUAGUGGAUCCCCCGGCGCCCGGCGGCUCGAGCCCGGGUAAGUGUAAGUAGUCUGCAUGCCGCCGGGCGCCAUGCCUGCAGGUCGACUCUAGAAAACAUG,binding signal,PUM1 PUF domain R3-EFG,4.12 log2 enrichment (interaction score)
GGCUAGAACUAGUGGAUCCCCCGGCGCCCGGCGGCUCGAGCCCGGGUAAGCGUAAAUAGUCUGCAUGCCGCCGGGCGCCAUGCCUGCAGGUCGACUCUAGAAAACAUG,binding signal,PUM1 PUF domain R8-TYC,2.53 log2 enrichment (interaction score)
same,binding signal,PUM1 PUF domain R8-KFG,2.54 log2 enrichment (interaction score)
GGCUAGAACUAGUGGAUCCCCCGGCGCCCGGCGGCUCGAGCCCGGGUAAGGGUAAAUAGUCUGCAUGCCGCCGGGCGCCAUGCCUGCAGGUCGACUCUAGAAAACAUG,binding signal,PUM1 PUF domain R8-KFG,4.73 log2 enrichment (interaction score)
GGCUAGAACUAGUGGAUCCCCCGGCGCCCGGCGGCUCGAGCCCGGGUAAGUGUAAAAAGUCUGCAUGCCGCCGGGCGCCAUGCCUGCAGGUCGACUCUAGAAAACAUG,binding signal,PUM1 PUF domain R2-EWA,5.74 log2 enrichment (interaction score)
GGCUAGAACUAGUGGAUCCCCCGGCGCCCGGCGGCUCGAGCCCGGGUAAGUGUAAAUGGUCUGCAUGCCGCCGGGCGCCAUGCCUGCAGGUCGACUCUAGAAAACAUG,binding signal,PUM1 PUF domain R1-RCM,0.08 log2 enrichment (interaction score)
GGCUAGAACUAGUGGAUCCCCCGGCGCCCGGCGGCUCGAGCCCGGGUAAGUGUAACUAGUCUGCAUGCCGCCGGGCGCCAUGCCUGCAGGUCGACUCUAGAAAACAUG,binding signal,PUM1 PUF domain R3-EFG,2.94 log2 enrichment (interaction score)
GGCUAGAACUAGUGGAUCCCCCGGCGCCCGGCGGCUCGAGCCCGGGUAAGUGUAAAGAGUCUGCAUGCCGCCGGGCGCCAUGCCUGCAGGUCGACUCUAGAAAACAUG,binding signal,PUM1 PUF domain R2-KCA,3.39 log2 enrichment (interaction score)
same,binding signal,PUM1 PUF domain R2-EWA,2.1 log2 enrichment (interaction score)
GGCUAGAACUAGUGGAUCCCCCGGCGCCCGGCGGCUCGAGCCCGGGUAAGUGUAAAUCGUCUGCAUGCCGCCGGGCGCCAUGCCUGCAGGUCGACUCUAGAAAACAUG,binding signal,PUM1 PUF domain R1-RCM,2.75 log2 enrichment (interaction score)
GGCUAGAACUAGUGGAUCCCCCGGCGCCCGGCGGCUCGAGCCCGGGUAAGUGUAAAUAGUCUGCAUGCCGCCGGGCGCCAUGCCUGCAGGUCGACUCUAGAAAACAUG,binding signal,PUM1 PUF domain R3-EFG,4.8 log2 enrichment (interaction score)
same,binding signal,PUM1 PUF domain R5-DHK,2.94 log2 enrichment (interaction score)
same,binding signal,PUM1 PUF domain R5-VYY,2.98 log2 enrichment (interaction score)
same,binding signal,PUM1 PUF domain R3-SWL,3.24 log2 enrichment (interaction score)
same,binding signal,PUM1 PUF domain R6-CWA,4.17 log2 enrichment (interaction score)
same,binding signal,PUM1 PUF domain R8-KFG,6.69 log2 enrichment (interaction score)
GGCUAGAACUAGUGGAUCCCCCGGCGCCCGGCGGCUCGAGCCCGGGUAAGUGUAAUUAGUCUGCAUGCCGCCGGGCGCCAUGCCUGCAGGUCGACUCUAGAAAACAUG,binding signal,PUM1 PUF domain R3-EFG,3.8 log2 enrichment (interaction score)
same,binding signal,PUM1 PUF domain R3-SWL,1.78 log2 enrichment (interaction score)
